Assay results published in PMC5540273 (PLoS ONE, 2017).

system: SRMS; details: concentration: 1 μM, replicates: in singlicate; n = 1
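Also: KINOMEscan kinase panel screen.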

SMILES	%Inh [%]
CCn1c(-c2nonc2N)nc2c(C#CC(C)(C)O)nc(OC[C@H](N)c3ccccc3)cc21 [GSK943949]	4
Cc1cccc(NC(=O)Nc2ccc(Oc3ncnc4ccn(C)c34)cc2)c1	0
O=C(Nc1cccc(Oc2ccc3nc(NC(=O)C4CC4)cn3n2)c1)c1ccccc1C(F)(F)F	0
O=C(Nc1ccccc1F)NC1CCN(c2ccnc(Nc3ccc(F)cc3)n2)CC1 [GSK1379800]	0
NCCCC(NC(=O)c1cc(Br)c(-c2ccnc3[nH]ccc23)s1)c1ccccc1.O=C(O)C(F)(F)F.O=C(O)C(F)(F)F (centres unmarked) [GSK1287544]	0
COc1cccc(C(=O)Nc2cccc(Oc3ccc4nc(NC(=O)C5CC5)cn4n3)c2)c1	20
COC(=O)Nc1nc2cc(Oc3ccc(NC(=O)Nc4cc(C(F)(F)F)ccc4F)cn3)ccc2[nH]1.Cl.Cl [GW681170]	0
Cc1ccc(C(=O)Nc2ccc(Nc3ccnc4cc(-c5nccs5)ccc34)cc2O)cc1.Cl [GW494702]	89
CCc1ccc(-c2ccc3c(c2)-c2c(cnn2C)S(=O)(=O)N3C)cc1	0
CN(C)S(=O)(=O)c1cc(-c2ccc3nccc(-c4cccc(S(N)(=O)=O)c4)c3c2)cnc1N [GSK1669921]	0
COc1cccc(NC(=O)NC2CCN(c3ccnc(Nc4cc(OC)c(OC)c(OC)c4)n3)C2)c1 (centres unmarked) [GSK1379763]	0
O=c1[nH]cc(-c2ccc(N3CCOCC3)cc2)c2sc(-c3cn[nH]c3)cc12 [GSK2276055]	8
COc1cc(Nc2nccc(N3CCC(NC(=O)Nc4cccc(C(C)=O)c4)C3)n2)cc(OC)c1OC (centres unmarked) [GSK1379753]	0
CN1CCN(CCCNc2nccc(-c3c(-c4ccc(F)cc4)nn4cc(C(F)(F)F)ccc34)n2)CC1 [GW621581]	0
c1ccc(-c2cnc3nccnn23)cc1 [AH20685]	0
Cc1ccc(C(=O)N2CC[C@@H](O)C2)cc1-n1c(C)cc(OCc2ccc(F)cc2F)c(Br)c1=O	0

SMILES	%Inh [%]
C[C@@H](Oc1cc(-n2cnc3cc(-c4ccnc(NCCS(C)(=O)=O)c4)ccc32)sc1C(N)=O)c1ccccc1Cl [GSK907232]	0
Cl.c1ccc(-c2ccc3c(Nc4ccc5[nH]ncc5c4)ccnc3c2)nc1 [GW440137]	0
Oc1cc(Nc2ccnc3cc(I)ccc23)ccc1F [GW552771]	0
Nc1n[nH]c2cnc(-c3ccccc3)cc12 [SB-642124]	0
COc1cc(Nc2nccc(N3CCC(NC(=O)c4cc5ccccc5s4)C3)n2)cc(OC)c1OC (centres unmarked) [GSK1379760]	8
C[C@@H]1CC[C@@H](C(=O)Nc2ccccc2)CN1c1cc(-c2ccc3c(N)n[nH]c3c2)nc(N)n1 [GSK2286062]	0
Nc1ncc(-c2cccnc2)c2scc(-c3ccc4c(c3)CCN4C(=O)Cc3ccccc3)c12 [GSK683281]	8
Cc1ccc(F)c(C(=O)Nc2cccc(-c3nn4ccccc4c3-c3ccnc(Nc4cccc(F)c4)n3)c2)c1F [GSK361061]	44
O=C(Nc1cccc(-c2nn3ncccc3c2-c2ccnc(Nc3ccccc3)n2)c1)c1c(F)cccc1F [GSK198271]	94.9
CC(C)c1nc(-c2cccc(NS(=O)(=O)c3c(F)cccc3F)c2F)c(-c2ccnc(Nc3ccc(N4CCOCC4)nc3)n2)s1 [GSK2008607]	99.5
COc1cc(Nc2ncc3c(C)nc(-c4cc5ccccc5[nH]4)n3n2)cc(OC)c1OC [GW869516]	13
COCCOCCOc1cc2ncc3c4ccc(C#N)cc4[nH]c3c2cc1OC	0
O=C(O)C(F)(F)F.O=C(O)C(F)(F)F.O=c1[nH]ccc2nc(N[C@@H]3CCCNC3)nc(Nc3ccc(S(=O)(=O)N4CCOCC4)cc3)c12 [GSK2177277]	0
Cc1cccc(Nc2nc(N[C@H]3CCNC3)ncc2C(N)=O)c1.Cl [GSK2197149]	0
COc1cc(Nc2nccc(-c3c(-c4cccc(NC(=O)c5c(F)cccc5F)c4)nn4ncccc34)n2)cc(OC)c1OC [GSK327238]	98.5
O=C(Nc1n[nH]c2cc(-c3ccoc3)ccc12)C1CC1 [SB-738481]	19
